Data from PubChem BioAssay (NCATS).
Where “and” joins values, the source holds several entries; their conditions need not be identical. Equal entries are not always repeated. Inconclusive results are not listed. Entries that show only a call come without a potency. Values without a mark were called inactive. Calls of active or inactive are those of the source. Calls follow the shape of the dose curve; as a rule, active = well fitted inhibition curve with a large enough effect; inconclusive = small, poorly fitted or top-dose-only effect; inactive = flat fitted curve, though single readings scatter.

Tests used:
Experiment in all cases: Cytotoxic Profiling of Annotated Libraries Using Quantitative High-Throughput Screening (AID 1296008); also: nearly all actives have a fitted effect of over 60% in size
Conditions in all cases: Five cell lines viability, CellTiter-Glo ATP luminescence, 48-72 h; max response: hits give low values
CRL-7250 = normal cell line; test system: CRL-7250
Summary of the method: (§1)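 Cells exposed to compounds for 48 or 72 hr at 37 degrees Celsius. Viability read as ATP-coupled luminescence with CellTiter-Glo after 10 min at room temperature.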

HEK293 = test system: HEK293
Summary of the method: as §1

HaCat = test system: HaCat
Summary of the method: as §1
Potency is read from the fitted curve at half-maximal effect.

SMILES | max response (CRL-7250) [%] | outcome (HEK293) | max response (HaCat) [%] | outcome (CRL-7250) | outcome (HaCat) | Potency (HEK293)
Cc1cc(N2CCCCC2)nc2ccccc12 | -12.2 | inactive | -14.3 | – | – | –
O=C1CC(c2ccc([N+](=O)[O-])cc2)=NN1c1ccccc1 | – | inactive | – | inactive | inactive | –
COC(=O)CC[C@@H](C)[C@H]1CC[C@H]2[C@@H]3CC(=O)[C@H]4C[C@H](OC(C)=O)CC[C@]4(C)[C@H]3CC[C@]12C | -2.01 | inactive | – | – | inactive | –
C[C@]12CCC[C@](C)(C(=O)O)C1CCC13C=C(CO)C(CCC12)C3 (stereo partly specified) | -11 | inactive | – | – | inactive | –
CC1(C)CC[C@]2(C(=O)O[C@@H]3O[C@H](CO)[C@@H](O)[C@H](O)[C@H]3O)CC[C@]3(C)C(=CCC4[C@@]5(C)C[C@@H](O)[C@H](O)C(CO)(CO)C5CC[C@]43C)C2[C@@H]1O (stereo partly specified) | 3.1 | inactive | – | – | inactive | –
C=C1C2=CC(O)C(C)C1(C)CC/C(C)=C/CCC1(C)OC1C2=O (stereo unspecified) | -9.54 | inactive | 1.13 | – | – | –
Cc1cc(Nc2ncc(Cl)c(Nc3ccccc3S(=O)(=O)C(C)C)n2)c(OC(C)C)cc1C1CCNCC1 | -10.6 | – | – | – | inactive | 8.2 µM (active) and 4.17 µM (active)
OC1COC(OCC2OC(OCCc3ccccc3)C(O)C(O)C2O)C(O)C1O (stereo unspecified) | – | inactive | -7.45 | inactive | – | –
CC1=C(C)C(=O)OC(C(C)C2C(O)CC3C4C5OC5C5(O)CC(OC6OC(CO)C(O)C(O)C6O)CC(O)C5(C)C4CCC32C)C1 (stereo unspecified) | – | inactive | – | inactive | inactive | –
C[C@@H]1CCC2C(C)(C)[C@H](O)CC[C@]2(C)[C@@]12Cc1c(O)cc3c(c1O2)CN(CCO)C3=O (stereo partly specified) | -2.75 | inactive | 4.59 | – | – | –
COc1cccc(-c2ccc([C@@H](Oc3cc(-c4ccc(C[C@H](N)C(=O)O)cc4)nc(N)n3)C(F)(F)F)cc2)c1 | – | inactive | – | inactive | inactive | –
C[C@@H]1O[C@@H](O[C@H]2[C@H](OC(=O)C34CCC5(C)C(=CCC6C7(C)CC(O)C(O[C@@H]8O[C@H](C(=O)O)[C@@H](O)[C@H](O)[C@H]8O)C(C)(C(=O)O)C7CCC65C)C3CC(C)(C)CC4O)O[C@H](C)[C@@H](O)[C@@H]2O)[C@H](O)[C@@H](O[C@@H]2OC[C@](O)(CO)[C@H]2O[C@@H]2O[C@H](CO)[C@@H](O)[C@H](O)[C@H]2O)[C@H]1O (stereo partly specified) | -4.39 | inactive | -8.41 | – | – | –
CC1CCC2(O1)C(C)(C)CC(O[C@@H]1O[C@H](CO[C@@H]3OC[C@](O)(CO)[C@H]3O)[C@@H](O)[C@H](O)[C@H]1O)CC2(C)O (stereo partly specified) | -0.207 | inactive | – | – | inactive | –
C=CC(C)(C)C1(CC2NC(=O)C3CCCN3C2=O)C(=O)Nc2cc3c(cc21)C=CC(C)(C)O3 (stereo unspecified) | -5.49 | inactive | -0.592 | – | – | –
CC1CCC2C(C)(C)C(O)CCC2(C)C12Cc1c(O)cc3c(c1O2)CN=C3N (stereo unspecified) | -3.95 | inactive | 3.03 | – | – | –
COc1ccc2cc(OCC3(C(=O)O)CN(C(=O)c4ccc(F)cc4)C3)ccc2c1 | – | inactive | – | inactive | inactive | –
COc1cc2c(cc1OC)CN(C(=O)[C@@H](NCc1ccncc1)C(C)(C)C)CC2 | – | inactive | – | inactive | inactive | –
C/C=C(\C)C(=O)O[C@H]1[C@H](O)[C@]2(COC(C)=O)[C@H](O)C[C@]3(C)C(=CCC4[C@@]5(C)CC[C@H](O[C@@H]6O[C@H](C(=O)O)[C@@H](O[C@@H]7O[C@H](CO)[C@@H](O)[C@H](O)[C@H]7O)[C@H](O)[C@H]6O[C@@H]6O[C@H](CO)[C@@H](O)[C@H](O)[C@H]6O)[C@](C)(CO)C5CC[C@]43C)[C@@H]2CC1(C)C (stereo partly specified) | -9.07 | inactive | – | – | inactive | –
CCCn1cnc2c(NCc3ccccc3)nc(N[C@H](CC)CO)nc21 | -7.86 | inactive | 0.198 | – | – | –
O=C(CCO[C@@H]1O[C@H](CO)[C@@H](O)[C@H](O)[C@H]1O)c1ccc(O)cc1 | 3.35 | inactive | -12 | – | – | –
CC1CCC2C(C(=O)O)=CC3CC(C)(C)CC132 (stereo unspecified) | 3.63 | inactive | -7.87 | – | – | –
OC[C@H]1O[C@@H](Oc2ccc(O)c3cccc(O)c23)[C@H](O)[C@@H](O)[C@@H]1O | – | inactive | -1.01 | inactive | – | –
